Test results reported in PubChem BioAssay (Tox21).
Unmarked numbers belong to inactive results. Inconclusive results are not listed. Where a call stands in place of a potency, no number is given. Calls of active or inactive are those of the source. Unless noted, calls follow the shape of the dose curve; as a rule, active = well fitted curve in the direction sought with a large enough effect in the repeat runs; inconclusive = weak or mixed curves; inactive = no such curve, though single readings can be large; an effect the other way counts as inactive or inconclusive.

Experiments:
[1] = qHTS assay to identify small molecule antagonists of the estrogen related receptor (ERR) signaling pathway from Tox21 library - cell viability counter screen (AID 1224834); also: nearly all actives have a fitted effect of over 30% in size; also: potency is read from the fitted curve at half-maximal effect
How it was run: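 ERR reporter cells were plated 6 h before compound addition, then exposed to test compounds in DMSO for 17.5 h at 37 C. Viability was read as CellTiter-Fluor fluorescence after a 30-minute incubation at 37 C.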

[2] = qHTS assay to identify small molecule agonists of the constitutive androstane receptor (CAR) signaling pathway - cell viability counter screen (AID 1224836); also: nearly all actives have a fitted effect of over 45% in size
How it was run: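 Counter screen multiplexed with the CAR reporter readout: HepG2 cells co-transfected with hCAR and the CYP2B6-2.2kb construct receive a 15-concentration compound series and 0.75 uM PK11195 (final), then CellTiter-Fluor fluorescence is read after 23 h.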

[3] = qHTS assay to identify small molecule antagonists of the constitutive androstane receptor (CAR) signaling pathway - cell viability counter screen (AID 1224837); also: nearly all actives have a fitted effect of over 45% in size
How it was run: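 HepG2 cells stably expressing hCAR and a CYP2B6-2.2kb reporter were plated and pre-incubated 4 hr at 37 C/5% CO2, then given compounds at 15 concentrations plus 50 nM CITCO (final). After 23 hr, viability was read by CellTiter-Fluor fluorescence.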

[4] = biological target: Nuclear receptor subfamily 1 group I member 3 (Homo sapiens) (UniProt Q14994); assay: qHTS assay to identify small molecule antagonists of the constitutive androstane receptor (CAR) signaling pathway (AID 1224838); also: nearly all actives have a fitted effect of over 40% in size; also: potency is read from the fitted curve at half-maximal effect
How it was run: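 HepG2 cells stably co-transfected with hCAR and a CYP2B6-2.2kb luciferase reporter were seeded 4 h before compound addition at 15 concentrations. Cells were stimulated with 50 nM CITCO (final) for 24 h at 37 C; luciferase luminescence was then read.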

[5] = qHTS assay to identify small molecule antagonists of the estrogen related receptor signaling pathway with the pleiotropic PPARgamma coactivator (PGC) from Tox21 10K library - cell viability counter screen (AID 1224840; active = well fitted cell-killing curve with a large enough effect in the repeat runs, not every such curve was filed as active; also: nearly all actives have a fitted effect of over 40% in size)
How it was run: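 PGC/ERR cells were seeded at 2,000 cells/well and left 6 hours at 37 C/5% CO2 before pin-tool addition of compounds in DMSO. After 17.5 hours at 37 C, CellTiter-Fluor was added and fluorescence read 30 minutes later.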

[6] = qHTS assay to identify small molecule agonists of the estrogen related receptor signaling pathway with the pleiotropic PPARgamma coactivator (PGC) from Tox21 10K library (AID 1224842); also: nearly all actives have a fitted effect of over 15% in size
How it was run: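 Luminescence from One-Glo (30 min, room temperature) measured after PGC/ERR cells had 18 h at 37 C with pinned compound (23 nL in DMSO). Cells had been seeded at 2,000 per well and pre-incubated 6 h.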

[7] = biological target: Thyrotropin receptor (Homo sapiens) (UniProt P16473); assay: qHTS assay to identify small molecule agonists of the thyroid stimulating hormone receptor (TSHR) signaling pathway (AID 1224843; calls by dose curve; also: nearly all actives have a fitted effect of over 45% in size)
How it was run: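 HEK293 cells stably bearing the thyrotropin receptor were plated at 800 cells/well and challenged with compound (30 min, RT). Accumulated cAMP was quantified via cAMP-d2 competing for cryptate-tagged antibody.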

[8] = qHTS assay to identify small molecule agonists of the hypoxia (HIF-1) signaling pathway - cell viability counter screen (AID 1224844; calls by dose curve; also: nearly all actives have a fitted effect of over 50% in size; also: potency is read from the fitted curve at half-maximal effect)
How it was run: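 HRE-bla ME-180 cells in medium with 0.5% dialyzed FBS were preincubated 5 hrs at 37C, exposed to compounds for 17 hrs, then viability was read as CellTiter-Glo luminescence after 30 min at room temperature, in the reporter wells.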

[9] = qHTS assay to identify small molecule agonists of H2AX - cell viability counter screen (AID 1224847; calls by dose curve; also: top concentration of the series differs between compounds; nearly all actives have a fitted effect of over 30% in size)
How it was run: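 We seed wild-type CHO-K1 cells overnight, treat them for 3 hr at 37C with compounds in 15-concentration series, and quantify remaining viability by CellTiter-Glo luminescence.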

[10] = qHTS assay to identify small molecule antagonists of the estrogen related receptor (ERR) signaling pathway from Tox21 library (AID 1224848); also: nearly all actives have a fitted effect of over 50% in size; also: potency is read from the fitted curve at half-maximal effect
How it was run: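 Reading was by luminescence 30 min after ONE-Glo addition. Before that, ERR cells at 2,000 per well had rested 6 h at 37 C/5% CO2 and then received pin-tooled compounds in DMSO for 18 h at 37 C.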

[11] = qHTS assay to identify small molecule agonists of the estrogen related receptor (ERR) signaling pathway from Tox21 library (AID 1224849; calls by dose curve; also: nearly all actives have a fitted effect of over 15% in size); conditions: ERR reporter cell line, ONE-Glo luciferase, 18 h; at 92.4 µM (top of the series) unless noted
How it was run: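 ERR reporter cell line (NTP) seeded, rested 6 h at 37 C/5% CO2, then pinned with Tox21 compounds in DMSO. After 18 h at 37 C, ONE-Glo luciferase luminescence was read following 30 min at room temperature.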

[12] = qHTS RealTime-Glo MT Cell Viability Assay in HepG2 cells - 24 hour (AID 1224867); also: nearly all actives have a fitted effect of over 50% in size
How it was run: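 Tox21 10K library screened in qHTS format on HepG2 cells carrying RealTime-Glo reagents. Compounds were added after a 5 h preincubation, and the luminescent signal from continuous culture was measured repeatedly during 40 h treatment.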

[13] = qHTS RealTime-Glo MT Cell Viability Assay in HEK293 cells - 32 hour (AID 1224868); also: nearly all actives have a fitted effect of over 50% in size; also: potency is read from the fitted curve at half-maximal effect
How it was run: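 Luminescence generated by NanoLuc from substrate produced by living HEK293 cells served as the viability signal. Each value reflects the reading at its stated time point during continuous 40 h compound exposure at 37 C.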

[14] = A CellTox Green Cytotoxicity Assay to monitor cytotoxicity in HEK293 cells - 0 hour (AID 1224869); also: nearly all actives have a fitted effect of over 50% in size
How it was run: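 HEK293 cells premixed with CellTox Green dye were seeded at 600 cells/well and left 5 h at 37 C/5% CO2 before pin transfer of 23 nL compound in DMSO. Fluorescence from dye bound to dead-cell DNA was read during 40 h treatment.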

[15] = qHTS RealTime-Glo MT Cell Viability Assay in HepG2 cells - 40 hour (AID 1224870); also: nearly all actives have a fitted effect of over 50% in size
How it was run: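 Real-time viability: cells seeded at 600 per well together with NanoLuc and cell-permeant prosubstrate, compounds added after 5 h incubation. Luminescence tracked at 0, 8, 16, 24, 32 and 40 h of exposure.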

[16] = biological target: Luciferin 4-monooxygenase (Photinus pyralis) (UniProt P08659); assay: qHTS assay to identify small molecule inhibitors of firefly luciferase (AID 1224835); also: nearly all actives have a fitted effect of over 25% in size
How it was run: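 Inhibition of purified Photinus luciferase is measured by luminescence. Substrate levels (D-luciferin, ATP) sit at their KM values. Each compound is tested in a concentration series.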

[17] = qHTS assay to identify small molecule agonists of H2AX (AID 1224845; active = well fitted activation curve with a large enough effect in the signal ratio in the repeat runs, not every such curve was filed as active; the % refers to the signal ratio)
How it was run: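 Phospho-H2AX Ser139 measured by HTRF (ex 320 nm; em 665 and 620 nm) after 24 hr antibody incubation. Compounds, 15 concentrations, 0.76% DMSO, were applied to CHO-K1 cells for 3hr at 37C before lysis.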

[18] = qHTS assay to identify small molecule agonists of the hypoxia (HIF-1) signaling pathway (AID 1224846; active = well fitted activation curve with a large enough effect in the signal ratio in the repeat runs, not every such curve was filed as active; the % refers to the signal ratio)
How it was run: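 HRE-bla ME-180 cells (beta-lactamase reporter under hypoxia response element) were plated at 2,000 cells/well in medium with 0.5% dialyzed FBS, rested 5 hrs, then given compounds in DMSO for 17 hrs at 37C, 5% CO2. Reporter induction was read with CCF4-AM FRET substrate.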

[19] = biological target: Nuclear receptor subfamily 1 group I member 3 (Homo sapiens) (UniProt Q14994); assay: qHTS assay to identify small molecule agonists of the constitutive androstane receptor (CAR) signaling pathway (AID 1224839); also: nearly all actives have a fitted effect of over 15% in size; also: potency is read from the fitted curve at half-maximal effect
How it was run: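 A 15-concentration quantitative screen uses HepG2 cells co-transfected stably with human CAR and CYP2B6-2.2kb reporter. Treatment lasts 24 h with 0.75 uM PK11195 final present; ONE-Glo luminescence is the signal.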

[20] = qHTS assay to identify small molecule antagonists of the estrogen related receptor signaling pathway with the pleiotropic PPARgamma coactivator (PGC) from Tox21 10K library (AID 1224841; call rule not given here)
How it was run: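 PGC/ERR reporter cells were seeded at 2,000 cells/well and held 6 hours at 37 C/5% CO2 before pin-tool addition of compounds in DMSO. After 18 hours at 37 C, One-Glo was added and luminescence read after 30 minutes at room temperature.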

Chain of Thyrotropin receptor (Homo sapiens) (P16473 whole entry, looked up): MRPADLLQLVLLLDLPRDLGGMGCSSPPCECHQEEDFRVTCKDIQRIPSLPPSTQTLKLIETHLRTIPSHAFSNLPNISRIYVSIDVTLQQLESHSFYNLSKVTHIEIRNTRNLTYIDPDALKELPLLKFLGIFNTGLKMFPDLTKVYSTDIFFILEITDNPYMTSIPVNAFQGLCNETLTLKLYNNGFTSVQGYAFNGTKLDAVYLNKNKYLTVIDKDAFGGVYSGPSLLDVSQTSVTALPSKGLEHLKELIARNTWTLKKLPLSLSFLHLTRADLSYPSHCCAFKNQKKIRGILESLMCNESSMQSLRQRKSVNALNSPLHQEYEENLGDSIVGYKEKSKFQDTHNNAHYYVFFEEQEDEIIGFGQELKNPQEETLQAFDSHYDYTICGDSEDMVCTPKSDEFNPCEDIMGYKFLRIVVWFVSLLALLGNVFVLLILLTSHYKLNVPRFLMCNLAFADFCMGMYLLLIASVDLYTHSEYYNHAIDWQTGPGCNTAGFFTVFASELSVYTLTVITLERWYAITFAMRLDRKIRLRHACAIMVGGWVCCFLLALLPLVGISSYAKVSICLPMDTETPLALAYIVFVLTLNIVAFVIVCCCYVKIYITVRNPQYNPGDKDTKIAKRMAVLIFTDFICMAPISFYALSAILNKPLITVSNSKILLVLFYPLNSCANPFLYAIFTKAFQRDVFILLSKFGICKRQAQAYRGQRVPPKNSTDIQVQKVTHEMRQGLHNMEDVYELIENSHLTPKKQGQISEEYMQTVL
Chain of Luciferin 4-monooxygenase (Photinus pyralis) (P08659 whole entry, looked up): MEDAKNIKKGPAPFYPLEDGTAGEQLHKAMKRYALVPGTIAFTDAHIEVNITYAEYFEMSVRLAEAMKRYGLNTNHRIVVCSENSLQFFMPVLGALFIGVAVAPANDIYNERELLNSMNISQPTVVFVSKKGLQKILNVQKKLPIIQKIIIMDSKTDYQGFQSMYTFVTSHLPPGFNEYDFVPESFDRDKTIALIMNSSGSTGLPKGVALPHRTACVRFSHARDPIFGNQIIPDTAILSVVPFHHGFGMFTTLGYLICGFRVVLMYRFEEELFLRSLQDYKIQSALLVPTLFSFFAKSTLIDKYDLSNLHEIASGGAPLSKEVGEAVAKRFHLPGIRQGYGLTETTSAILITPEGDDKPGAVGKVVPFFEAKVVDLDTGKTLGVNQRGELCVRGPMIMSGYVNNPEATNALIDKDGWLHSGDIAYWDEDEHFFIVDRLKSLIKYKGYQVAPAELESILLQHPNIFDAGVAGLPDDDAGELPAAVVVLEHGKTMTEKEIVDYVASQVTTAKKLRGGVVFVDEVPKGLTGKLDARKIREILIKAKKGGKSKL
Chain of Nuclear receptor subfamily 1 group I member 3 (Homo sapiens) (Q14994 whole entry, looked up): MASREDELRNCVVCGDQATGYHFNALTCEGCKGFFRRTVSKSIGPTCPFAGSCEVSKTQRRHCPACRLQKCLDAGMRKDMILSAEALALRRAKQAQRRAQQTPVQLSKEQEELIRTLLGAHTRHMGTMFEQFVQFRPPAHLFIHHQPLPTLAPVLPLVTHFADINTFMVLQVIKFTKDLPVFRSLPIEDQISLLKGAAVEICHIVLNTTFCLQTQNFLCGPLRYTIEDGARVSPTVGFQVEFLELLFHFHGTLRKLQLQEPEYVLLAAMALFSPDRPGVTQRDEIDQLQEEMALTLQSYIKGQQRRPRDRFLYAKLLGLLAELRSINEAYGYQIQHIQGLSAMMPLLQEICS

SMILES | Potency [1] | Potency [2] | Potency [3] | Potency [4] | Potency [5] | Potency [6] | Potency [7] | Potency [8] | Potency [9] | Potency [10] | activity change, positive = activation [11] | Potency [12] | Potency [13] | Potency [14] | Potency [15] | Potency [16] | Potency [17] | outcome [18] | Potency [19] | Potency [20]
O=C(O)Cc1cc(I)c(Oc2ccc(O)c(I)c2)c(I)c1 | inactive | inactive | inactive | inactive | inactive | inactive | inactive | 38.9 µM (active) | inactive | 27.3 µM (active) | -36.3% | inactive | inactive | inactive | inactive | – | – | – | – | –
C[C@@H](C1=C(CCN(C)C)Cc2ccccc21)c1ccccn1 | inactive | – | inactive | – | – | – | inactive | inactive | inactive | – | – | inactive | inactive | inactive | inactive | inactive | inactive | inactive | – | –
N#Cc1cc2ccccc2c2ccccc12 | inactive | inactive | inactive | inactive | – | – | – | inactive | inactive | – | – | inactive | inactive | inactive | inactive | – | inactive | inactive | 27.4 µM (active) | –
O=C(c1ccccc1)c1ccc2n1CCC2C(=O)O (stereo not given) | inactive | inactive | inactive | inactive | inactive | – | – | inactive | inactive | – | – | inactive | – | inactive | inactive | – | inactive | – | – | –
O=c1[nH]cnc2ccccc12 | inactive | – | inactive | – | inactive | – | inactive | inactive | inactive | – | – | inactive | inactive | inactive | inactive | inactive | inactive | inactive | – | –
CC(=O)CC(=O)c1ccccc1 | inactive | – | – | 10.9 µM (active) | inactive | – | – | – | inactive | inactive | 14.5% | inactive | – | inactive | inactive | inactive | – | inactive | inactive | inactive
O=[N+]([O-])c1cccc(Cl)c1Cl | inactive | inactive | inactive | inactive | inactive | – | inactive | inactive | inactive | inactive | 2.5% | inactive | – | inactive | inactive | – | inactive | inactive | inactive | inactive
CCCCCc1ccc(N)cc1 | inactive | inactive | inactive | inactive | inactive | – | inactive | inactive | – | – | – | inactive | inactive | inactive | inactive | – | inactive | inactive | inactive | –
FC(F)(F)C(F)(F)C(F)(F)C(F)(F)C(F)(F)C(F)(F)CCI | inactive | inactive | inactive | inactive | inactive | – | inactive | inactive | inactive | – | – | inactive | inactive | inactive | inactive | – | – | inactive | inactive | –
COCCOCCOCCOCCOC | inactive | – | inactive | – | – | – | inactive | – | inactive | – | – | inactive | inactive | inactive | inactive | inactive | inactive | – | – | –
CCCCOc1ccc(CC(=O)NO)cc1 | 18.8 µM (active) | – | – | inactive | inactive | – | – | – | inactive | – | – | inactive | – | inactive | inactive | inactive | – | – | inactive | –
CCCCCCCCCC(=O)OCC | inactive | – | inactive | – | inactive | – | inactive | – | inactive | – | – | inactive | inactive | inactive | inactive | inactive | inactive | inactive | inactive | –
O=C(c1ccc(O)cc1)c1ccc(O)cc1 | inactive | inactive | inactive | inactive | – | – | inactive | – | inactive | inactive | 37.5% (active) | inactive | – | inactive | inactive | – | – | inactive | – | inactive
CCCCc1cc2ccccc2c(OCCN(C)C)n1 | inactive | – | inactive | – | inactive | – | inactive | – | – | – | – | inactive | – | inactive | inactive | inactive | inactive | – | – | –
CCOC(=O)C1=NN(c2ccccc2)C(=O)C1 | inactive | – | inactive | – | inactive | – | inactive | inactive | inactive | – | – | inactive | inactive | inactive | inactive | inactive | – | inactive | – | –
CC[C@]12CCCN3CCc4c(n(c5ccccc45)C(=O)C1)[C@@H]32 | 9.44 µM (active) | – | – | – | inactive | inactive | inactive | – | inactive | – | -17.2% [at 42.5 µM] | inactive | 4.77 µM (active) | inactive | inactive | inactive | – | – | – | inactive
O=C(NN1CCCC1)NS(=O)(=O)c1ccc(Cl)cc1 | inactive | – | inactive | – | inactive | – | inactive | inactive | inactive | inactive | 5.66% [at 42.5 µM] | inactive | – | inactive | inactive | inactive | inactive | inactive | inactive | inactive
CCCCCC/C=C/C=O | inactive | – | inactive | – | inactive | inactive | – | inactive | inactive | inactive | 2.49% | inactive | – | inactive | inactive | inactive | – | – | inactive | inactive
